Results reported in PubChem BioAssay AID485313 (National Center for Advancing Translational Sciences (NCATS), 2010).
In all, about 320,000 compounds went through this assay and about 7,600 (2.4%) were called active. About 3% were inconclusive and are not listed. Calls come from the whole dose curve; as a rule, active = well fitted activation curve with a large enough effect; inconclusive = small, poorly fitted or top-dose-only effect; inactive = no such curve, though single readings can be large or run the other way. The entries come from a sample that favours actives as a whole. Entries that show only a call come without a potency.

assay: qHTS Assay for NPC1 Promoter Activators; details: Huh7 NPC1 promoter luciferase reporter, 24 h; series mostly up to 9.22 µM; note: nearly all actives have a fitted effect of over 60% in size
Source text: NIH Chemical Genomics Center [NCGC] NIH Molecular Libraries Probe Production centers Network [MLPCN] MLPCN Grant: MH089375-01A1 Assay Submitter (PI): Yiannis A. Ioannou NCGC Assay Overview: Niemann Pick Type C (NPC) is a rare neurodegenerative lipidosis that is characterized by lipid storage in the endosomal/lysosomal system. Treatment modalities for this devastating disease are currently non-existent due to the severe obstacles associated with accessing the central nervous system with proteins or genes. The majority of mutations causing NPC disease are missense mutations that are distributed throughout the length of the NPC1 protein, with the most prevalent being the I1061T allele. Although NPC1 mutant proteins may be functional, they are typically trapped in the ER due to misfolding. […] We have developed and optimized a cell based luciferase reporter assay in 1536 well format for the identification of up-regulators of the mutant NPC1 promoter.
The NPC1 promoter is cloned in front of the luciferase reporter gene, therefore NPC promoter activation results in luciferase expression. Frozen stock of the NPC1 promoter transfected Huh7 cells were obtained from the laboratory of Dr. Yiannis Ioannou (The Mount Sinai School of Medicine, New York, NY). Cells were propagated and maintained at NCGC in medium containing RPMI-1640 supplemented with 10% FBS, 2mM L-glutamine, and 50ug/ml penicillin/streptomycin. Cells were harvested in and plated for assays in OP-MEM I reduced-serum medium supplemented with 10% FBS. The Amplite luciferase reporter gene assay kit was purchased from ABD Bioquest and prepared/stored according to manufacturers recommendations. qHTS Assay Setup: 1.#Dispensed 5ul of Huh7 cells stably expressing NPC1-luciferase at a density of 1500 cells per well 1536-well plates. 2.#Incubate cells at 37C, 5% CO2, and 95% humidity for 2 hours. 3.#Transferred 23nl per well of compound in DMSO solution. 4.#Incubated at 37C, 5% CO2, and 95% humidity for 24 hours. 5.#Dispensed 3ul per well of Amplite reagent(ABD Bioquest) per well. 6.#Incubate at ambient for 10 minutes. 7.#Read using the luminescence protocol on the ViewLux plate reader (Perkin Elmer).
Potency is the fitted concentration of half-maximal effect.

SMILES | Potency
Cc1ccc(NC(=O)C(c2ccccc2)N2CCN(C(=O)c3ccco3)CC2)cc1 (configuration not stated) | inactive
Nc1ncc(CN2CCCC(C(=O)Nc3ccc(-c4ccco4)cc3)C2)cn1 (configuration not stated) | inactive
Cc1ccnc(NC(=O)CNC(=O)c2ccccc2)c1 | inactive
Cc1nnc(C)n1/N=C/c1ccc(C(C)C)cc1 | inactive
COc1ccccc1OCC(=O)OCc1cc(-c2ccco2)on1 | inactive
O=C(Nc1ccc2c(c1)OCO2)C1CC1(Cl)Cl (configuration not stated) | inactive
O=C(CSc1nnc2ccccn12)c1ccccc1 | 3550 nM (active)
C/C(=N\NC(=O)c1nc(C)cc(C)n1)c1ccccc1 | 1580 nM (active)
O=C(CN1C(=O)NC2(CCCCC2)C1=O)N1CCN(C(=O)c2cccs2)CC1 | inactive
COc1ccc2ccn(C)c2c1 | inactive
CN(C)CCN=c1cc(-c2ccccc2)oc2ccc(Cl)cc12 | 2820 nM (active)
COc1ccccc1Nc1nnc(SC(C)C(=O)NC2CC2)s1 (configuration not stated) | inactive
CCc1ccccc1NC(=O)CSc1nnc(-c2ccncc2)o1 | inactive
Cc1ccc(Nc2nnc(SC(C)C(=O)NC3CC3)s2)cc1 (configuration not stated) | inactive
CC(=O)c1cc2c(cc1N)OCO2 | inactive
CCc1nc(SCC(=O)NNC(=O)c2ccc(C)cc2)c2ccccc2n1 | inactive
O=C(O)c1cccc(S(=O)(=O)N2CC=C(c3ccccc3)CC2)c1 | inactive
Cc1ccc(-n2c(C)cc(/C=C(\C#N)C(=O)NCC3CCCO3)c2C)cc1 (configuration not stated) | 3160 nM (active)
Nc1ccc(-c2nnc(-c3ccccc3)o2)cc1 | 3160 nM (active)
CCOc1ncccc1C(=O)Nc1ccc(S(=O)(=O)Nc2nc(C)cc(C)n2)cc1 | inactive
Cc1ccccc1NC(=O)NNC(=O)OC(C)(C)C | inactive
CC(C)Cc1nnc(NC(=O)CCNC(=O)c2ccccc2Cl)s1 | inactive
CN1CCN(c2ccc(NC(=O)c3ccc4c(c3)[nH]c(=O)n4Cc3ccc(F)cc3)cc2)CC1 | inactive

SMILES | Potency
CCCCn1c(N)c(N(CCC(C)C)C(=O)COC(=O)c2ccc(CC)cc2)c(=O)[nH]c1=O | inactive
CCOc1ccc(NC(=O)CN(C)C(=O)Cn2c(=O)cnc3ccccc32)cc1OCC | inactive
C=CCn1c(SCC(=O)NC(=O)Cc2ccccc2)nc2ccccc2c1=O | inactive
CC(C)(C)n1ncc2c(=O)n(Cc3c(Cl)cccc3Br)cnc21 | inactive
O=C(CC1C(=O)NCCN1CC(c1ccccc1)c1ccccc1)NCC1CCOCC1 (configuration not stated) | inactive
Cc1ccc(NC(=O)c2cccc(S(=O)(=O)N3CCCc4ccccc43)c2)nc1 | inactive
CC(=O)c1ccc(NC(=O)c2cc(-c3cccs3)on2)cc1 | inactive
Cc1ccc(NC(=O)Nc2ccc3oc(C)nc3c2)cc1 | 1120 nM (active)
CCOC(=O)CC1(NC(=O)c2cc(COc3cncc(Cl)c3)on2)CCCCC1 | inactive
CC(=O)c1ccc(OCCCC(=O)Nc2ccc(C)c(S(=O)(=O)N3CCOCC3)c2)cc1 | inactive
O=C(CSCc1ccccc1)N1CCc2ccccc21 | 2240 nM (active)
CC(C)(C)OC(=O)Nc1ccc([C@@H](NC(=O)OC(C)(C)C)C(=O)OC(C)(C)C)cc1 | inactive
COc1cccc(C(=O)Nc2ccc(N3CCN(C(=O)c4ccco4)CC3)cc2)c1 | inactive
O=C(OCc1ccc([N+](=O)[O-])cc1)c1ccccn1 | inactive
CN(C(=O)C1CCOC1)c1nnc(-c2cccnc2)s1 (configuration not stated) | inactive
Nc1ccc(N=Nc2ccccc2Cl)c(N)n1 | 3160 nM (active)
COc1cc2ccccc2cc1C(=O)Nc1ccncc1 | inactive
Cc1cccc(-c2nc3ccc(C(=O)NCCN4CCN(C)CC4)cc3nc2-c2cccc(C)c2)c1 | inactive
O=C(O)c1cccc(N=NN2CCCCCC2)c1 | 100 nM (active)
CC(NCC(=O)Nc1ccccc1C(=O)NC1CC1)c1ccccc1Cl (configuration not stated) | inactive
Cc1cc(C(=O)Nc2nnc(C3CC3)s2)c(C)s1 | 3550 nM (active)
COc1ccc(S(=O)(=O)N2CCOCC2)cc1NC(=O)Cc1c(F)cccc1Cl | inactive
Cc1cccc(Nc2nnc(SCC(=O)c3c(N)n(C4CC4)c(=O)[nH]c3=O)s2)c1C | inactive

SMILES | Potency
Cc1cc(C(=O)COC(=O)CCCN2C(=O)c3ccccc3C2=O)c(C)n1C | inactive
CN(C(=O)Cn1nnc(-c2ccc(F)cc2)n1)C1CCS(=O)(=O)C1 (configuration not stated) | inactive
O=C(CN1CCN(c2ccc(Cl)cc2)CC1)N1CCCC1 | inactive
Cc1ccc(OCCOc2cccc(/C=N/NC(N)=O)c2)cc1 | 2820 nM (active)
Cc1ccsc1C(=O)N/N=C/c1ccc([N+](=O)[O-])cc1 | 3980 nM (active)
Cc1ccccc1OCC(=O)Nc1ccc2c(c1)ncn2C | 6310 nM (active)
O=C(CCCc1ccccc1)NCc1ccccc1 | inactive
COc1ccc(CCNC(=O)COC(=O)C2CC2C)cc1 (configuration not stated) | inactive
Oc1ccc(N=Cc2sc3ccccc3c2Cl)cc1 | inactive
Cc1ccc(C(=O)Nc2nnc(-c3cccs3)s2)cc1C | 4470 nM (active)
COc1ccc(-n2ncc3c(N4CCCc5ccccc54)ncnc32)cc1 | 501 nM (active)
COc1ccc([C@H]2CC(=O)C=C(c3ccc(CO)cc3)C2)cc1 | inactive
Cc1ccc(C(=O)NNC(=O)c2cc3cc4ccccc4nc3s2)cc1 | inactive
COc1cc2ccccc2cc1C(=O)Nc1ccccc1C | inactive
O=C(O)c1[nH]c2ccccc2c1C(c1cccc(O)c1)c1c(C(=O)O)[nH]c2ccccc12 | inactive
CC(C)CNC(=S)Nc1ccc(F)cc1 | inactive
O=C(Nc1ccccc1)c1cc2ccccc2[nH]1 | 3980 nM (active)
O=C(COC(=O)c1cccc(Cl)c1)NC1CCCCCCC1 | inactive
C=CCSc1ccc(S(=O)(=O)N2CCN(C)CC2)cn1 | inactive
O=C1C=C(c2ccnc3cc(Cl)ccc23)C[C@@H](c2ccc3c(c2)OCO3)C1 | inactive
COc1cc2ccccc2cc1C(=O)Nc1ccc(NC(=O)c2cccs2)cc1 | inactive
